USP28 block = blocks human USP28 ubiquitin-rhodamine cleavage; purified USP28, Ub-rhodamine cleavage fluorescence, 30 min; inhibition, % at 25 µM; actives 3% (n = 47,000); AID 1645857
USP10 block = human USP10 deubiquitinase inhibition | purified USP10, Ub-rhodamine fluorescence, 60 min | inhibition, % at 20 µM | actives 1.1% (n = 47,000) | Q14694
USP17 inh = human USP17-like deubiquitinase inhibition. inhibition, % at 50 µM. actives 6.5% (n = 47,000). purified USP17, Ub-rhodamine cleavage fluorescence, 3 h
USP30 block = human USP30 deubiquitinase inhibition. Q70CQ3. purified USP30, Ub-rhodamine cleavage fluorescence. inhibition, % at 25 µM. actives 5.3% (n = 47,000). AID 1645860
USP8 block = blocks human USP8 ubiquitin-rhodamine cleavage. actives 4.2% (n = 47,000). purified USP8, Ub-rhodamine cleavage fluorescence, 30 min. P40818. inhibition, % at 20 µM
Target sequence (P40818 whole entry, looked up): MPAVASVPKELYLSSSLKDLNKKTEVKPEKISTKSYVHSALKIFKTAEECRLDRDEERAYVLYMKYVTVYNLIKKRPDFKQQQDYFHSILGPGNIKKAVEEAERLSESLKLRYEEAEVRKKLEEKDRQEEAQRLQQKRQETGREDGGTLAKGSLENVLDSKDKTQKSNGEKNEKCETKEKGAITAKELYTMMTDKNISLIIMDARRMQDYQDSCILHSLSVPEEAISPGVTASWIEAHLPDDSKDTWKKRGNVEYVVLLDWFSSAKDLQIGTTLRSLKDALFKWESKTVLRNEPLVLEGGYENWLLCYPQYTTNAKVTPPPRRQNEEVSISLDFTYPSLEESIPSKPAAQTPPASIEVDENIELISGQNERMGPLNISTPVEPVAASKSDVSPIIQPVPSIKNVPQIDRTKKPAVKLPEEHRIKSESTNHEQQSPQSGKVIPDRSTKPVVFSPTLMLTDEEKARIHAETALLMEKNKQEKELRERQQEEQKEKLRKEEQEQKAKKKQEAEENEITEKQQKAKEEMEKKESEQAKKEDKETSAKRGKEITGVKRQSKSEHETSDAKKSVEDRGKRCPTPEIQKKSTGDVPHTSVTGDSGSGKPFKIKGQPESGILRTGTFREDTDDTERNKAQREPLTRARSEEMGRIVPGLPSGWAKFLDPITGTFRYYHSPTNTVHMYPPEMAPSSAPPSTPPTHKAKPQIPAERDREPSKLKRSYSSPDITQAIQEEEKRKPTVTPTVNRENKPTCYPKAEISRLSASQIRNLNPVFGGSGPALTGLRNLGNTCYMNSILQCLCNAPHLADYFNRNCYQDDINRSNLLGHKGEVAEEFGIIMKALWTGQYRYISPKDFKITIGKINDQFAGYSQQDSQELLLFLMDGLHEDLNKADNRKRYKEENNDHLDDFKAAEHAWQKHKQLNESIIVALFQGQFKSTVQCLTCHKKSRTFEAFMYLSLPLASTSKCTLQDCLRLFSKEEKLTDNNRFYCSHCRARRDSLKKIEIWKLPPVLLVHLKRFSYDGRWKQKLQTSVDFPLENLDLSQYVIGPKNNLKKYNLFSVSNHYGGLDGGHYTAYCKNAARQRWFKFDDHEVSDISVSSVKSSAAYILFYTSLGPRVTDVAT
The depositor's hits bear a star; x = no result shown. An excerpt weighted towards active compounds, which were near 14% of everything screened. Cut-off read from the data, not from the text of the source: active = inhibition above about 30%; inactive = the rest.

SMILES | USP28 block | USP10 block | USP17 inh | USP30 block | USP8 block
Cc1ccc(S(=O)(=O)N2CCOC23CCN(C(=O)c2ccccc2)CC3)cc1 | 16 | 2 | 9 | 33* | 11
Cc1sc(NC(=O)CN(C)C2CCCCC2)nc1-c1ccc2c(c1)CCN2C(=O)c1ccccc1F | 9 | -3 | 16 | -38 | 38*
CCOc1ccc2c(c1)c(=O)c(C(=O)c1ccc(C)cc1)cn2CC(=O)Nc1ccc(OC)c(OC)c1 | 40* | 48* | 36* | 70* | 87*
CC(OC(=O)c1cccc(N(C)C)c1)C(=O)Nc1sccc1C(N)=O (centres undefined) | -3 | -4 | -4 | -54 | 32*
Cc1c(C)n(-c2ccccc2)c2ncn(CC(=O)NCc3ccc(F)cc3)c(=O)c12 | -3 | 12 | 10 | 40* | 7
COc1ccc(-c2cc(C(=O)Nc3cccc(C#N)c3)nn2C2CCS(=O)(=O)C2)cc1 (centres undefined) | 18 | 13 | 39* | 19 | 23
CC1CCCN(C(=O)c2nnn(-c3ccc(C(F)(F)F)cc3)n2)C1 (centres undefined) | 4 | 2 | 13 | 14 | 0
CCN1C(=O)c2cccnc2Sc2cc(NC(=O)c3ccc(Cl)s3)ccc21 | 51* | -3 | -15 | -63 | -11
Cc1ccc2[nH]c(=O)c(CN(Cc3cccnc3)C(=O)c3cccc(Cl)c3)cc2c1 | 7 | 0 | 9 | 51* | 12
COc1ccccc1CCNC(=O)C(=O)c1c(C)n(C)c2ccccc12 | -2 | 0 | 1 | -6 | -2
COc1cc(C(=O)NC(Cc2ccccc2)c2nc3ccccc3[nH]2)cc(OC)c1OC (centres undefined) | 11 | 26 | 3 | 66* | 10
COc1ccc(NC(=O)CSc2nc(C)nc3c2oc2ccccc23)c(OC)c1 | -1 | 2 | 1 | -7 | 0
Cc1nc(NCc2ccccc2)ncc1C(=O)NCc1ccc2c(c1)OCO2 | -10 | -1 | 3 | -238 | 1
CCN1CCc2nc(-c3ccccc3)n(CC(=O)N3CCOc4ccc(C)cc43)c(=O)c2C1 | 0 | -5 | 14 | -43 | 59*
O=C(CC1SCCNC1=O)Nc1cccc2ccccc12 (centres undefined) | -10 | -3 | 0 | -8 | -27
CCOC(=O)c1c(N)n(CC(C)NC(=O)C2CC2)c2nc3ccccc3nc12 (centres undefined) | -7 | -1 | 30* | -40 | 25
COc1cc(/C=C/C(=O)Nc2nnc(C3CC3)s2)cc(OC)c1OC | 11 | 0 | 0 | -3 | 8
CC(=O)NC(Cc1ccc(F)cc1)C(=O)NC1CCN(c2nc(C)cc(C)n2)CC1 (centres undefined) | -5 | -2 | 9 | 0 | -8
Cc1ccccc1C(=O)Nc1cccc(SC(C(=O)Nc2ccc(O)c(C(=O)O)c2)c2ccccc2)c1 (centres undefined) | 15 | 13 | 28 | 38* | 2
Cc1sc(NC(=O)Cn2nnc3ccccc32)nc1-c1ccc2c(c1)CCN2C(=O)C1CCCCC1 | 13 | 1 | 31* | 30 | 8
CCOc1ccc(NC(=O)CSc2nc3ncc(Br)cc3[nH]2)cc1 | -25 | 16 | -20 | -34 | 8
O=S(=O)(Nc1ccccc1Cc1ccccc1)c1ccc(F)cc1 | 29 | 20 | 36* | 38* | 10
CCn1c(=O)c(C(=O)NCc2ccc(OC)cc2)nc2cccnc21 | 4 | 0 | 25 | 7 | 4
O=C(c1csc2ccccc12)N1CCN(c2ccc(Cl)c(Cl)c2)CC1 | 6 | 6 | 1 | 33* | 6
FC(F)(F)c1cnc(CSc2ncc(C(F)(F)F)cc2Cl)c(Cl)c1 | 3 | 3 | -2 | -2 | 2
SMILES | USP28 block | USP10 block | USP17 inh | USP30 block | USP8 block
COCCN1C(=O)C[C@@H]2[C@H]1CCN2C(=O)c1ccccn1 | 6 | -4 | x | 5 | -51
CCOC(=O)Cc1ccc(NC(=O)Nc2ccc3snnc3c2)cc1 | 13 | 1 | 27 | -21 | -1
COc1ccccc1-c1cc(C(=O)N2CCn3nc(C)nc3C2)[nH]n1 | -8 | 0 | -3 | -9 | -7
O=C(Nc1ccc2c(c1)OCO2)c1ccc2noc(-c3ccc(Cl)cc3)c2c1 | 17 | 11 | 38* | 10 | 5
COc1ccc(CNC(=O)c2ncoc2-c2cccc(C)c2)cc1OC | -15 | -4 | -11 | -24 | -25
Cc1ccc2nc(CSc3nnc(Cc4ccccc4)n3C)cc(=O)n2c1 | 0 | -1 | -2 | -50 | -2
O=C(O)C(Cc1ccccc1)NS(=O)(=O)c1ccc2c(c1)OCCO2 (centres undefined) | 6 | -8 | -8 | 1 | -16
COc1cccc(OCCCSc2nc3ccccc3[nH]2)c1 | 41* | 14 | 9 | 2 | 0
O=C(NCc1ccncc1)c1nc(-c2ccncc2)no1 | -2 | -3 | -6 | -1 | 0
COc1c2c(c(C)c3c1C(=O)OC3)O[C@@]1(C)CC[C@@]3(O)C(C)(C)OC(=O)CC[C@]3(C)[C@H]1C2 | -18 | -15 | -34 | -81 | -33
CC(=O)c1cccc(S(=O)(=O)Nc2ccc(S(=O)(=O)Nc3nc(C)cc(C)n3)cc2)c1 | 0 | 5 | -13 | -57 | 0
Cc1ccc(C(=O)Cn2c(=O)n(C(C)C)c3nc(-c4ccco4)nc(C(N)=O)c32)c(C)c1 | -38 | -2 | -10 | -242 | 40*
Cc1nc(Nc2ncccn2)cc(C2CCCN2C(=O)c2cnccn2)n1 (centres undefined) | 1 | 0 | 2 | 27 | 11
CN1CC(=O)N(C2CCCNC2)Cc2c(NC3Cc4ccccc4C3)ncnc21 (centres undefined) | 29 | 0 | 29 | 19 | 68*
CN1CCc2c(C#N)c(N3CCC(Cc4ccccc4)CC3)n3cnnc3c2C1 | 4 | -8 | 1 | 4 | -5
O=C1NC2(CCN(C(=O)c3ccc(OC4CSC4)cc3)CC2)Oc2ccccc21 | -1 | -2 | 9 | -28 | -16
CC(C)(C)N1CC(C(=O)Nc2nnc(CCCc3ccccc3)s2)CC1=O (centres undefined) | 8 | 0 | 3 | 8 | -32
COc1ccc(C(CNC(=O)c2cc(-c3ccc(C)c(C)c3)on2)N2CCOCC2)cc1 (centres undefined) | 11 | 0 | 21 | 35* | 9
Cc1nn(-c2nc3ccccc3[nH]2)c2c1C(c1ccccc1Cl)CC(=O)N2 (centres undefined) | 0 | 10 | -1 | 0 | 51*
O=c1ccc(-c2noc(CCc3c[nH]c4ccccc34)n2)c[nH]1 | 42* | -6 | -28 | -93 | -7
Cc1cc(OCC(=O)Nc2ccccc2)nc(N2CCCCCC2)n1 | 18 | 4 | 13 | 26 | 21
COc1cc2ncn(CCC(=O)N3CCN(Cc4ccccc4)CC3)c(=O)c2cc1OC | 1 | -1 | -2 | 1 | 0
COc1ccccc1OCC(=O)Nc1ccc(-c2nc3ccccc3s2)cc1 | -23 | -5 | -16 | -51 | 0
CSc1ccccc1NC(=O)c1ccc(N2CCOCC2)nn1 | -9 | -1 | x | 5 | -51
Cc1cc2nc(-c3cccnc3)cc(C(F)(F)F)n2n1 | 6 | 0 | 14 | 14 | 5
Cc1ccc(NC(=O)C2CCC(CNS(=O)(=O)c3ccc4c(c3)C(C)(C)C(=O)N4C)CC2)cc1C (centres undefined) | 13 | 0 | -9 | -36 | -34
